p53 reactivation: restores transcriptional activity of mutant p53; H1299 p53-A138V BP100-luciferase reporter, luminescence, 24 h; Potency, µM (top dose mostly 92.2 µM), inactives show at the highest dose activity change, positive = activation, actives largely listed as activators; 0.063% of 320,000 active; note: potency is the fitted concentration of half-maximal effect; % of control where 0% means no effect; nearly all actives have a fitted effect of over 45% in size
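H1299 (p53-null), stable ts p53-A138V + BP100-Luc; 1000 cells/well, Opti-MEM/10% FBS; cpd 4 pt, 1:5; 24 h, 37 deg C, 5% CO2; detection reagent 10 min RT; luminescence.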
ELG1 repair inh: ELG1-dependent DNA repair inhibition | HEK293T ELG1-luciferase reporter, luminescence, 16 h; DNA damage induced by 5-fluorouridine | 2.3% of 330,000 active | Potency, µM (doses to about 46.1 µM), for inactives: at the top dose activity change, negative = inhibition, usual class: inhibitors; note: potency is the fitted concentration of half-maximal effect; % is set by controls: 0 for no effect and ±100 for the full control effect; nearly all actives have a fitted effect of over 55% in size
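Step one: seed 2,000 cells per well. Step two: pin-transfer compound or DMSO alongside 5-fluorouridine. Step three: incubate 16 hr, 37 °C, 5% CO2. Step four: add ONE-Glo, wait 30 min, read luminescence.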
Giardia kill: kills Giardia lamblia | activity change, % at 7.66 µM, hits read low | AID 540267 | Giardia lamblia trophozoite viability | 0.15% of 340,000 active; in the data active = activity change below about -80%; inconclusive = between about -30% and that limit;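 note: parasites exposed to compound for two days anaerobically before the ATP read; % is set by controls: 0 for no effect and ±100 for the full control effect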
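Viability, read as ATP luminescence: trophozoites at 100 cells/well, compound added, 48 hrs anaerobic at 37 deg C, then 15-30 min room-temperature development before reading.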
RORg inh: blocks mouse ROR gamma transcriptional activity; 5.4% of 310,000 active; Potency, µM (series often up to 53.6 µM), for inactives: at the top dose activity change, negative = inhibition, most hits filed as inhibitors; P51450; Drosophila S2 Gal4-RORgamma UAS-luciferase reporter, 20 h; note: potency is the fitted concentration of half-maximal effect; % is set by controls: 0 for no effect and ±100 for the full control effect; nearly all actives have a fitted effect of over 60% in size
Target sequence (P51450 whole entry, looked up, the tested form may be a part): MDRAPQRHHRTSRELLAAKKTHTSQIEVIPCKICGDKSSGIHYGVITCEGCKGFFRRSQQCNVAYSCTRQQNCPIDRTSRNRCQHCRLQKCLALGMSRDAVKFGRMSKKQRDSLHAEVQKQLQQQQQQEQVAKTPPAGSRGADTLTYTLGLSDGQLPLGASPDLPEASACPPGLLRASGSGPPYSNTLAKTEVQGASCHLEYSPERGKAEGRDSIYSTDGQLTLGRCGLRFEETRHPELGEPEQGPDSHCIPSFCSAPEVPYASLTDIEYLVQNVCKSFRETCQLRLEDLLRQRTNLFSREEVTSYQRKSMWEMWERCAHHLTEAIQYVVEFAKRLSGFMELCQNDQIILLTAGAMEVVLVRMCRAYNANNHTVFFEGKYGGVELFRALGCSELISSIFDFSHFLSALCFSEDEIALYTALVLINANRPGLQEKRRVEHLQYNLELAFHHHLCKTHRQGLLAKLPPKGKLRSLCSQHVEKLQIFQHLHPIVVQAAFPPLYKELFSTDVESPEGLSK
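Read-out: Photinus luciferase luminescence; inhibitors lower reporter signal. Insect Schneider cells with Gal4-ROR gamma fusion under metallothionein promoter, UAS reporter; 700 uM final copper sulfate induction, 20 hr, ambient temperature.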
BRCA1 expr up: increases BRCA1 expression; Potency, µM (highest dose often 46.1 µM), for the others: at the highest dose activation, actives largely listed as activators; AID 624202; 1.1% of 380,000 active; MCF7-BRCA1-FFLuc reporter, luminescence, 48 h; response scale: scaled: vehicle 0%, 10 µM genistein 100%; note: potency is the fitted concentration of half-maximal effect; nearly all actives have a fitted effect of over 80% in size
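Quantitative HTS in MCF7 cells stably reporting BRCA1 expression via firefly luciferase. Compound treatment lasts 48 h at 37 °C in phenol-red free MEM. Activation is expressed relative to genistein at 10 microM and DMSO.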
VP16 counter: counter-screen for ROR gamma inhibitors: Gal4-VP16 reporter | Potency, µM (titrated, usually from 53.6 µM), inactives show at the top dose activity, negative = inhibition, actives largely listed as inhibitors | 3.5% of 310,000 active | Drosophila S2 Gal4-VP16 UAS-luciferase, luminescence, 20 h;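 note: Gal4-VP16 expression switched on by copper sulfate through the metallothionein promoter; potency is the fitted concentration of half-maximal effect; % is set by controls: 0 for no effect and ±100 for the full control effect; nearly all actives have a fitted effect of over 50% in size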
* = called active by the depositor; ? = inconclusive; nt = no result given; [ ] = another dose, or the depositor's remark. Shown are actives, neighbours in structure and some others; about 7.6% of the full set was active somewhere. Unless noted, calls come from the whole dose curve; as a rule, active = well fitted curve in the direction sought with a large enough effect; inconclusive = small, poorly fitted or top-dose-only effect, or another doubt; inactive = no such curve, though single readings can be large; an effect the other way counts as inactive or inconclusive.

SMILES	p53 reactivation	ELG1 repair inh	Giardia kill	RORg inh	BRCA1 expr up	VP16 counter
CSc1ncc(C(=O)Nc2cccc(S(N)(=O)=O)c2)n1-c1ccccc1	-5.5%	12.6%	-0.7	-0.5%	-15.7%	-7.3%
S=C(NCCc1ccccn1)Nc1ccccc1Cl	11.2%	?	5.9	6.31µM*	38.4%	12.6µM*
CC(C)CCNC(=O)CN(CCN1CCOCC1)C(=O)Cn1nnc(-c2ccc(F)cc2)n1	7.8%	4.6%	-10.9	4.8%	-27.5%	2.3%
C[C@H](NC(=O)C1CC(=O)N(c2ccc(F)cc2)C1)C(=O)N1CCCCC1 (stereo not given in full)	-2.1%	-0.5%	-11.5	-9.4%	25.7%	-21.4%
CCN1CCN(CC(=O)N2CCCC(C(=O)c3ccc(Oc4ccccc4)cc3)C2)CC1 (stereo not given)	9.0%	?	-12.7	7.94µM*	-35.0%	?
COc1ccc(-c2csc3nc(C)nc(N4CCC(C)CC4)c23)cc1OC	-2.6%	?	-1.6	7.08µM*	-87.6%	11.4%[10 µM]
O=C(CSc1nnc(CNc2ccc(Cl)cc2)o1)Nc1nc2c(s1)CCCC2	-3.2%	-26.5%	4.2	11.2µM*	-57.4%	?
c1csc(Cc2nn3c(-c4ccncc4)nnc3s2)c1	-1.2%	10.3µM*	1.9	0.1%	19.8%	0.7%
CCn1c(NCc2ccco2)nc2c1c(=O)n(C)c(=O)n2C	-7.1%	-7.3%	8.3	-30.8%	-1.7%	-2.0%
Fc1ccc(Cn2cc(C(=S)N3CCOCC3)c3ccccc32)cc1	-4.3%	0.0%	3.9	8.91µM*	16.0%	?
CCOC(=O)c1sc(NC(=O)c2cc(-c3ccccc3C)nc3ccccc23)c(C#N)c1C	9.3%	?	6.3	8.91µM*	-84.6%	8.91µM*
Cn1nc(C(F)(F)F)c(/C=N/OC(=O)c2ccccc2Cl)c1SCc1ccccc1Cl	-6.4%	13µM*	3.0	-21.7%	-56.4%	23.5%
S=C(Nc1cccc(Cl)c1)NC1CC2CCCC(C1)N2C1CCCC1 (stereo not given)	-4.4%	8.5%	2.5	0.1%	-17.0%	4.2%
CCNc1ncc2nc(-c3ccc(F)cc3)c(=O)n(-c3ccc(OC)cc3)c2n1	nt	nt	nt	-21.8%	nt	-10.6%
Cc1cccc2nc(Cn3c(=O)n(-c4ccc(Cl)cc4)c(=O)c4c5c(sc43)CCC5)cc(=O)n12	nt	nt	nt	nt	-23.1%	nt
COc1ccc(NC(=O)c2cccc(N3C(=O)C4C5C=CC(C5)C4C3=O)c2)cc1Cl (stereo not given)	-5.0%	?	6.5	?	-21.9%	?
COc1cc(NC(=S)N2c3ccccc3CC2C)cc(OC)c1 (stereo not given)	5.6%	-15.3%	-9.6	8.91µM*	-52.5%	17.8µM*
CCCc1cc(Nc2cccc(OC)c2)n2ncnc2n1	-2.0%	12.6%	2.3	?	-24.3%	-3.2%
CC1(C)OC(C)(C)/C(=C\c2ccccc2[N+](=O)[O-])C1=O	1.3%	-9.9%	11.1	-3.9%	5.6%	24.5%
COc1ccccc1Nc1ncnc2ccccc12	5.1%	-2.4%	-17.7	-29.8%	33.9%	?
C=CCOc1cccc(C(=O)Nc2ncn[nH]2)c1	-24.1%	3.1%	-11.8	22.4µM*	36.6%	?
COc1ccc(C2CC(c3ccc(C)o3)=NN2C(C)=O)cc1 (stereo not given)	?	?	16.2	-18.4%	6.31µM*	-8.6%
COc1ccc(NC(=O)c2cccc(N3C(=O)C4C5C=CC(C6CC56)C4C3=O)c2)c(OC)c1 (stereo not given)	-9.7%	?	-15.2	30.1%	6.1%	-0.1%
CCNc1nc(CC)nc2c1oc1ccccc12	21.0%	-26.0%	-8.7	-28.7%	6.0%	1.5%
O=C(CCc1ccccc1)NC(NC(=S)Nc1cccc(Cl)c1)C(Cl)(Cl)Cl (stereo not given)	-11.7%	?	-4.6	?	-47.2%	9.6%
SMILES	p53 reactivation	ELG1 repair inh	Giardia kill	RORg inh	BRCA1 expr up	VP16 counter
O=C(NCC(=O)N1CCCC(C(F)(F)F)C1)c1ccc(Oc2ccccc2)cc1 (stereo not given)	20.5%	?	13.4	8.91µM*	19.7%	12.6µM*
Cc1[nH]c(=O)c(C#N)c(C)c1Cc1ccc(Cl)cc1Cl	0.3%	23.5%	-0.9	0.0%	-11.4%	-6.7%
Cc1cccc(C)c1NC(=O)CN(C)S(=O)(=O)c1ccc(-c2ccc(=O)[nH]n2)s1	-6.2%	?	-27.5	-21.8%	2.9%	8.0%
COc1ccc(C(CC(=O)c2ccccc2)C2CCCCC2=O)cc1 (stereo not given)	-2.6%	-6.4%	6.5	-14.4%	-17.5%	13.0%
COc1ccc(NS(=O)(=O)CC(C)C)c(OC)c1	-4.6%	3.3%	-2.4	-5.3%	0.6%	-10.4%
CC(=O)Nc1nn(CC(C)C)c2nc3ccc(C)cc3cc12	nt	nt	nt	nt	-4.4%	nt
CC(C)[C@H]1COCCS(=O)(=O)N1Cc1ccccc1-c1ccc(F)cc1	6.0%	2.1%	-8.1	nt	-17.8%	nt
CCN(CC)S(=O)(=O)c1ccc(N2CCOCC2)c(NC(=O)COc2ccccc2C)c1	-2.4%	5.8µM*	3.1	nt	-39.9%	nt
CCOc1ccc(NC(=S)Nc2ccc3nsnc3c2)cc1	-35.5%	-1.4%	-26.0	-90.7%	-6.6%	?
O=C(NCc1ccccc1)c1cc2ccc(O)cc2oc1=O	?	?	-17.5	2.24µM*	?	7.08µM*
CCOC(=O)c1[nH]c(C)c(C(=O)NC2CCCCC2)c1C	8.3%	2.3%	-2.1	-21.7%	1.2%	1.7%
O=C1c2ccccc2C(=O)N1CCCCN(C(=O)c1ccc(Cl)s1)c1ccc(Cl)cc1	-0.5%	-19.0%	16.1	8.91µM*	-3.0%	5.01µM*
Cc1cccc(C=NOCCc2ccccc2)n1	nt	nt	6.2	nt	10µM*	nt
O=C1CC(N2CCCN(C3CC(=O)N(c4ccc(F)cc4)C3=O)CC2)C(=O)N1c1ccc(F)cc1 (stereo not given)	10.6%	-1.5%	2.5	17.8µM*	-7.4%	?
O=C(NC1CCCCC1)c1ccc([N+](=O)[O-])o1	-15.4%	?	-95.2*	-17.7%	-78.3%	-3.0%
COc1ccc(/C=N/Nc2nc3ccccc3o2)cc1O	?	?	-15.7	11.2µM*	53.0%	?
N#C/C(=C\c1ccc(O)c(O)c1)C(=O)NCCc1ccccc1	12.4%	-10.5%	-4.8	nt	0.0%	nt
COc1ccc(N2CCN(C(=S)Nc3cccc(C)c3)CC2)cc1	-5.3%	1.6%	7.1	?	-2.2%	-1.6%
CCOc1ccc(NS(=O)(=O)c2c(C)nc3sccn3c2=O)cc1	nt	0.7%	-20.3	?	2.0%	-9.6%

Assay outcomes: PubChem BioAssay, National Center for Advancing Translational Sciences (NCATS)
